Assay results reported in PubChem BioAssay (EPA / NIEHS).
“And” between values parts separate entries of the source, which are not always exact repeats. Equal values may be shown once. The source made the active and inactive calls. How the source made its calls: active means hit-call score of the fitted dose curve at least 0.9, where 1 is the maximum; inactive means score below 0.9.

Read-out: E-selectin (Homo sapiens) (UniProt P16581)
Experiment: BSK_3C_Eselectin: BioMAP Diversity Plus: 3C Assay for Eselectin Biomarker Activity (AID 2283015)
Conditions: primary human endothelial cells (HUVEC); actives raise or lower the signal
Description: BSK_3C is a cell-based, multiplexed-readout assay that uses umbilical vein endothelium, a human vascular primary cell, with measurements taken at 24 hours after chemical dosing in a 96-well plate.BSK_3C_Eselectin is an assay component measured in the BSK_3C assay. It measures E-selectin antibody related to regulation of gene expression using ELISA technology.Data from the assay component BSK_3C_Eselectin was analyzed into 1 assay endpoint. This assay endpoint, BSK_3C_Eselectin, was analyzed with bidirectional fitting relative to DMSO as the negative control and baseline of activity. Using a type of binding reporter, gain or loss-of-signal activity can be used to understand changes in the signaling as they relate to the gene SELE. Furthermore, this assay endpoint can be referred to as a primary readout, because this assay has produced multiple assay endpoints where this one serves a signaling function. To generalize the intended target to other relatable targets, this assay endpoint is annotated to the cell adhesion molecules intended target family, where the subfamily is selectins.
The levels of cell surface (or secreted, indicated by the prefix "s") biomarker endpoints were measured by ELISA. Overt cytotoxicity to cells in confluent adherent cultures (all systems other than the BT system) was assessed by measuring total protein levels using sulforhodamine B (SRB) staining in parallel cultures at the time of biomarker measurements, indicated as SRB endpoints. For proliferation assays for adherent cell types, individual cell types are cultured at sub-confluence and relative cell numbers quantified by SRB staining at time points optimized for each system (48 h: 3C and CASM3C systems; 72 h: BT and HDF3CGF systems; 96 h: SAg system). SRB was performed by staining cells with 0.1% SRB after fixation with 10% TCA and reading wells at 560 nm.Viability and proliferation of PBMC (T cells) was quantified by Alamar Blue reduction for the SAg and BT systems. For PBMC viability (referred to as PBMC Cytotoxicity within the assay endpoint names), cells were plated (75,000/well in a 96-well plate) and then chemical samples added for 1 h before addition of activators, SEB and TSST-1 (20 ng/mL final concentration each). Cells were incubated for 90 h. Then, Alamar Blue (20 uL/well) (Invitrogen, Cat DAL1100) was added for 6 h, and the plates were read with a fluorescence microplate reader at 546/580 nm (excitation/emission). For PBMC proliferation, cells were plated and activated as above but incubated for only 16 h prior to addition of Alamar Blue. Plates were read after 6 h.

Sequence of E-selectin (Homo sapiens) (P16581 whole entry, looked up): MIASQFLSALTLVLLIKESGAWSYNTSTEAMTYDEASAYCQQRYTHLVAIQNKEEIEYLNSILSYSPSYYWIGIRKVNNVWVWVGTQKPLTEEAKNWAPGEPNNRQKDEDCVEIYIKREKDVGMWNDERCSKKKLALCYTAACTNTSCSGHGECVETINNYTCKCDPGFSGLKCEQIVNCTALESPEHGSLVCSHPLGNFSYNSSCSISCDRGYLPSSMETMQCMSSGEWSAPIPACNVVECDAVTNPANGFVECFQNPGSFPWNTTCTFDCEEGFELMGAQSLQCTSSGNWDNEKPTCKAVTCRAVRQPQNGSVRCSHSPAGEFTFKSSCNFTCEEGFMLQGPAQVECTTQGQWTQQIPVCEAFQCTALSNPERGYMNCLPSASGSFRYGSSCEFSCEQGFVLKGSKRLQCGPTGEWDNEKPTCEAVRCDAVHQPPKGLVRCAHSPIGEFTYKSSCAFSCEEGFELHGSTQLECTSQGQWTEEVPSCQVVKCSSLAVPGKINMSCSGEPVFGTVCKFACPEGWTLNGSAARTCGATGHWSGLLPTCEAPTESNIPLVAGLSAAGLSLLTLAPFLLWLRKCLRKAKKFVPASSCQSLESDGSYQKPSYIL

| Compound | outcome | AC50 |
| --- | --- | --- |
| NC(=O)c1c(Cl)cccc1Cl | inactive | – |
| CC(=O)CCC=C(C)CCC=C(C)C | inactive | – |
| CCCO[Si](OCCC)(OCCC)OCCC | inactive | – |
| CC/C(=C(\c1ccccc1)c1ccc(OCCN(C)C)cc1)c1ccccc1 | – | 11.7 µM (active) and 11.2 µM (active) |
| c1ccc(Sc2ccccc2)cc1 | – | 29.9 µM (active) |
| COC(=O)c1ccc(C(=O)OC)cc1 | inactive | – |
| CC1=CC(C)C(C=O)C(C)C1 (stereo not given) (tested in a mixture with another compound) | inactive | – |
| CC(=O)c1ccc(C)cc1 | inactive | – |
| CCCCCCCC1CCCC1=O (stereo not given) | – | 31.3 µM (active) |
| CCOC(=O)C=Cc1ccccc1 | inactive | – |
| O=C(O)C(F)(F)OC(F)(F)C(F)(F)OC(F)(F)C(F)(F)C(F)(F)C(F)(F)F | inactive | – |
| CCCCCCCCCC(=O)OCC | – | 15.2 µM (active) |
| CC(C)CCCC(C)(C)O | inactive | – |
| C=C1CC/C=C(\C)CC[C@@H]2[C@@H]1CC2(C)C | – | 27.4 µM (active) |
| CC=CC(=O)C1=C(C)C=CCC1(C)C | inactive | – |
| O=C(O)C(F)(F)C(F)(F)C(F)(F)C(F)(F)C(F)(F)C(F)(F)C(F)(F)C(F)F | inactive | – |
| OCCN1CCOCC1 | inactive | – |
| C#C[C@]1(O)CC[C@H]2[C@@H]3CCc4cc(O)ccc4[C@H]3CC[C@@]21C | – | 5.36 µM (active) |
| O=C(c1ccc(OCCN2CCCCC2)cc1)c1c(-c2ccc(O)cc2)sc2cc(O)ccc12 | – | 37.8 µM (active) |
| CCn1cc(C(=O)O)c(=O)c2ccc(C)nc21 | inactive | – |

| Compound | outcome | AC50 |
| --- | --- | --- |
| O=S1(=O)CC(Cl)(Cl)C(Cl)(Cl)C1 | – | 0.611 µM (active) |
| CCCCCCCCCCCCS | – | 20 µM (active) |
| C=C(C)C(=O)OCCC(F)(F)C(F)(F)C(F)(F)C(F)(F)C(F)(F)C(F)(F)C(F)(F)C(F)(F)F | inactive | – |
| CCCCOCCOCCO | inactive | – |
| C[C@]12CC[C@@H]3c4ccc(O)cc4CC[C@H]3[C@@H]1CC[C@@H]2O | – | 4.87 µM (active) |
| C=C(C)C(N)=O | inactive | – |
| CCCCN(CCO)CCO | inactive | – |
| CCC(=O)OCC=Cc1ccccc1 | inactive | – |
| CC1(C)[C@H](C=C(Cl)Cl)[C@H]1C(=O)OCc1cccc(Oc2ccccc2)c1 | inactive | – |
| c1ccc(OCCOc2ccccc2)cc1 | inactive | – |
| C=C(F)C(=O)OC(C(F)(F)F)C(F)(F)F | inactive | – |
| CCOC(=O)CCCCCCCCC(=O)OCC | inactive | – |
| OCC(F)(OC(F)(F)C(F)(OC(F)(F)C(F)(F)C(F)(F)F)C(F)(F)F)C(F)(F)F (stereo not given) | – | 3.09 µM (active) and 3.33 µM (active) |
| O=S(=O)(O)C(F)(F)C(F)(F)OC(F)(F)C(F)(F)F | inactive | – |
| Nc1ccc(N)c([N+](=O)[O-])c1 | – | 13.6 µM (active) |
| CC(C)(CO)CO | inactive | – |
| COc1ccccc1NC(=O)CC(C)=O | inactive | – |
| CC(C)Cc1ccc(C(C)C(=O)O)cc1 (stereo not given) | inactive | – |
| O=C1OC2(c3ccc(O)cc3Oc3cc(O)ccc32)c2ccccc21 | inactive | – |
| CC(C)(C)c1cccc(O)c1 | inactive | – |
